Reference: ChEMBL document CHEMBL5724796, “Tm Shift (DSF) assay results for EUbOPEN Chemogenomics Library” (2024)

Key:
Conditions in all cases: Compound concentration 20.0 uM
[1] = target: Tyrosine-protein kinase ABL1 (Homo sapiens) (UniProt P00519)
[2] = target: Bromodomain-containing protein 4 (Homo sapiens) (UniProt O60885)
[3] = target: Cyclin-dependent kinase 2 (Homo sapiens) (UniProt P24941)
[4] = target: Casein kinase I isoform delta (Homo sapiens) (UniProt P48730)
[5] = target: Glycogen synthase kinase-3 beta (Homo sapiens) (UniProt P49841)
[6] = target: Mitogen-activated protein kinase 1 (Homo sapiens) (UniProt P28482)
[7] = target: T1, Aurora kinase A (Homo sapiens) (UniProt O14965)
T1 sequence (whole entry): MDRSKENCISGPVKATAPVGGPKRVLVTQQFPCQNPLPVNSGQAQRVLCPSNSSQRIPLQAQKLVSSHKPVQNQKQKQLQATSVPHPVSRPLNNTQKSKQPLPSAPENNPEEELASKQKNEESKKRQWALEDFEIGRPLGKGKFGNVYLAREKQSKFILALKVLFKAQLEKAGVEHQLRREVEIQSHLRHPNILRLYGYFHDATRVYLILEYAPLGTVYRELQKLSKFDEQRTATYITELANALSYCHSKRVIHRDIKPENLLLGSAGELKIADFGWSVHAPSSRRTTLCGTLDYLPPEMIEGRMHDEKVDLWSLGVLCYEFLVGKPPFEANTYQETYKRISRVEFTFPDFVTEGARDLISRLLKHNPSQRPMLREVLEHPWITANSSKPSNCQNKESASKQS

[8] = target: T2, Transcription intermediary factor 1-alpha (Homo sapiens) (UniProt O15164)
T2 sequence (whole entry): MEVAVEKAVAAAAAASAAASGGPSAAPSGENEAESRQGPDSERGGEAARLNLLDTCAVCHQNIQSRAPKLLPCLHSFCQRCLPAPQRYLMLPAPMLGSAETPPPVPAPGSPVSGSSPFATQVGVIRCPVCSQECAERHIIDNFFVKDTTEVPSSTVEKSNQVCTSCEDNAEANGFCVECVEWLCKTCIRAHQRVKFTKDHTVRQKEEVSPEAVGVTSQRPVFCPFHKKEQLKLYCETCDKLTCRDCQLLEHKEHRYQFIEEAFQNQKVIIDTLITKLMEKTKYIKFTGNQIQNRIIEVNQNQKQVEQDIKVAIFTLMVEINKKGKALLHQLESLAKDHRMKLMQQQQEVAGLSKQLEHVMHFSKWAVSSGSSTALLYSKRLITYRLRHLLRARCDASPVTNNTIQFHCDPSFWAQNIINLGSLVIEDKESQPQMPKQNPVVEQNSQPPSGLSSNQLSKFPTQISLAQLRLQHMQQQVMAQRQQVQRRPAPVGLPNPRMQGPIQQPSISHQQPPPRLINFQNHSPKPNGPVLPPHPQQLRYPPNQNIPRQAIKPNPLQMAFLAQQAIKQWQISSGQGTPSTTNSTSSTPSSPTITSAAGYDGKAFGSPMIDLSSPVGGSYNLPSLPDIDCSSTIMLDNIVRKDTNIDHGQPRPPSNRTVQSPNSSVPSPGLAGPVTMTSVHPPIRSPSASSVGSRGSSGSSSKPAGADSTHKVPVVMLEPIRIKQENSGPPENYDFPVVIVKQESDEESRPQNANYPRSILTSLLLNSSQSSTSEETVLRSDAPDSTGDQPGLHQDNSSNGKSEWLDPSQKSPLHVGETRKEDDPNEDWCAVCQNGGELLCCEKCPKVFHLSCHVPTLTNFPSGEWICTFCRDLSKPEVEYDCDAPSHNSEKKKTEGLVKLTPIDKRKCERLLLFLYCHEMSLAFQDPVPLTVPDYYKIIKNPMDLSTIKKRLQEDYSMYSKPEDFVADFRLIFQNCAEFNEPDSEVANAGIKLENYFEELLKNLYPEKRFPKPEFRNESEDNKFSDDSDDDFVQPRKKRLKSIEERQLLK

Chain of Glycogen synthase kinase-3 beta (Homo sapiens) (P49841 whole entry, looked up): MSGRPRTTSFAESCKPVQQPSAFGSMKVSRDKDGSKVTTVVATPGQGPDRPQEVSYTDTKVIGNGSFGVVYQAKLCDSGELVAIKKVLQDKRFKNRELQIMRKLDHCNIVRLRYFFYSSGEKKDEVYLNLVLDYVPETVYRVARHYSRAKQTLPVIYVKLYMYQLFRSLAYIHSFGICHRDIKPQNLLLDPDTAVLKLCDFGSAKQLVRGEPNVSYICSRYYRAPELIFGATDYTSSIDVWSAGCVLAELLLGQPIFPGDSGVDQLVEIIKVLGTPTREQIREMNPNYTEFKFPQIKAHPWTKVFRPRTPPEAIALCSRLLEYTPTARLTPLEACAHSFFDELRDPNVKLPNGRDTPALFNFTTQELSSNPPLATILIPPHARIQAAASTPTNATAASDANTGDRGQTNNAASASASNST
Chain of Mitogen-activated protein kinase 1 (Homo sapiens) (P28482 whole entry): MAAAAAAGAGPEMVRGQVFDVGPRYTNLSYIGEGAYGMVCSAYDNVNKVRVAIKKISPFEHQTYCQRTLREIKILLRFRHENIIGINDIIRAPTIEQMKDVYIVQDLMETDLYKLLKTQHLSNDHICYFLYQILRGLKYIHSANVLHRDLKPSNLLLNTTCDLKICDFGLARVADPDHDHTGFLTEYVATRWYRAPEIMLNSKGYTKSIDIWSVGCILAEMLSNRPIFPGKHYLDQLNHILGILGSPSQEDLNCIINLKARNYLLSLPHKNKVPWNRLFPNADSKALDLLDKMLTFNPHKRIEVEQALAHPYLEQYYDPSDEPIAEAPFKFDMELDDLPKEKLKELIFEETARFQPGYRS
Chain of Casein kinase I isoform delta (Homo sapiens) (P48730 whole entry, looked up, canonical isoform): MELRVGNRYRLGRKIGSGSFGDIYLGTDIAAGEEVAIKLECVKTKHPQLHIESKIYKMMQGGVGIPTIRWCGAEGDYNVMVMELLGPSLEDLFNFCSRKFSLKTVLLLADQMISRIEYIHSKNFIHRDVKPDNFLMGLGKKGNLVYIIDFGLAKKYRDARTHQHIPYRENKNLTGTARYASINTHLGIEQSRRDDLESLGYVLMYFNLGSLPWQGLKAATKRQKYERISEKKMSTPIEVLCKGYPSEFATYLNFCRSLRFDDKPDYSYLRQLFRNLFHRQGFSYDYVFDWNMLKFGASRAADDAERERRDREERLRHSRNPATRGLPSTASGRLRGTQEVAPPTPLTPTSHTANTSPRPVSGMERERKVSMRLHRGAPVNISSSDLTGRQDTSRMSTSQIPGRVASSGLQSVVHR
Chain of Tyrosine-protein kinase ABL1 (Homo sapiens) (P00519 whole entry): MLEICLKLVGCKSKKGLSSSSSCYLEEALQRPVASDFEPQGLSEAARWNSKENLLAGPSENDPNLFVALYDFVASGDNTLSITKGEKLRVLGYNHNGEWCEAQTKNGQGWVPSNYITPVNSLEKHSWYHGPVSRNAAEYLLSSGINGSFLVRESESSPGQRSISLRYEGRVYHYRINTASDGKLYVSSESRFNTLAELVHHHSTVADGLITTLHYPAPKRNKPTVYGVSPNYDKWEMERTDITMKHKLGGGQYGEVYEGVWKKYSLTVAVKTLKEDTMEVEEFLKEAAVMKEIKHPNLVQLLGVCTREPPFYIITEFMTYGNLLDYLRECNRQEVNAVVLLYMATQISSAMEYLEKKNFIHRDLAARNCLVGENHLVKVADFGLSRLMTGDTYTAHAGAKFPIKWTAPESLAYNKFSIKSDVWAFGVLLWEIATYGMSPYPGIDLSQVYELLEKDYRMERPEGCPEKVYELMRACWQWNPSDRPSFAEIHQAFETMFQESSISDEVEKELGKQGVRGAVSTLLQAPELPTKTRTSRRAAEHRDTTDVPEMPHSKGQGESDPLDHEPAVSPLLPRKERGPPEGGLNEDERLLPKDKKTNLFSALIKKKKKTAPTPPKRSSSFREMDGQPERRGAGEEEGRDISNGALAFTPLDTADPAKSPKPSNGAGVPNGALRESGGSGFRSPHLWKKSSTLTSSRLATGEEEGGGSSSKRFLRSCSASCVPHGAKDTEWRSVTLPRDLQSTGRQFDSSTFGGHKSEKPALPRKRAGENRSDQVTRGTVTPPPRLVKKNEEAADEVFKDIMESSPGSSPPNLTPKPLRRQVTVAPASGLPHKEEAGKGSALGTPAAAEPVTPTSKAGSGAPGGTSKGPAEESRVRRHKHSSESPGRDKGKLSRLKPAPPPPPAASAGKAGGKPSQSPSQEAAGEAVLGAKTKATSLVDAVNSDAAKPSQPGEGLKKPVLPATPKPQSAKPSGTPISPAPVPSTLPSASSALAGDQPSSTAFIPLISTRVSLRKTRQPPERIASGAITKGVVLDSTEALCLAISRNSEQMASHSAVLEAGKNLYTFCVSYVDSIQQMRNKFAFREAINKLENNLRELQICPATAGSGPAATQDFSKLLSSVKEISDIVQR

Work on Fc1ccc(CNc2ncnc3ccc(F)cc23)cc1 yielded a ΔTm [1] of 1.11 °C, a ΔTm [2] of -2.88 °C and a ΔTm [3] of 0.04 °C. For the same compound, the ΔTm [4] was 0.46 °C, the ΔTm [5] was 0.18 °C and the ΔTm [6] was 0.19 °C. For the same compound, the ΔTm [7] was -1.03 °C and the ΔTm [8] was -0.4 °C.
CS(=O)(=O)c1ncn2c(NCc3c(F)ccc4c3CCO4)ncc(-c3ccc(C4CC4)nc3)c12 showed a ΔTm [1] of 0.63 °C, a ΔTm [2] of -3.29 °C and a ΔTm [3] of 0.06 °C. For the same compound, the ΔTm [4] was -0.23 °C, the ΔTm [5] was -0.29 °C and the ΔTm [6] was 0.08 °C. The ΔTm [7] was -2.48 °C and the ΔTm [8] was -0.37 °C.
For C=CCn1c(N[C@@H]2C[C@H](c3ccc(OCc4ccccc4)cc3)CN(C)C2)nc2cc[nH]c2c1=O, the ΔTm [1] was 0.69 °C, the ΔTm [2] was 0.73 °C and the ΔTm [3] was -0.03 °C. For the same compound, the ΔTm [4] was -0.36 °C, the ΔTm [5] was -0.88 °C and the ΔTm [6] was 0.13 °C. For the same compound, the ΔTm [7] was -1.6 °C and the ΔTm [8] was 0.04 °C.
For COc1ccc(OC)c(-c2nnc3n2N=C(c2ccc(OC)c(OC)c2)CS3)c1, the ΔTm [1] was 0.21 °C, the ΔTm [2] was 2.23 °C and the ΔTm [3] was -0.04 °C. The ΔTm [4] was -0.07 °C, the ΔTm [5] was -1.12 °C and the ΔTm [6] was 0.55 °C. It also gave a ΔTm [7] of -1.28 °C and a ΔTm [8] of 1.86 °C.
Compound Cc1ncsc1-c1ccc([C@H](C)NC(=O)[C@@H]2C[C@@H](O)CN2C(=O)[C@@H](NC(=O)COCCCOCCNC(=O)C[C@@H]2N=C(c3ccc(Cl)cc3)c3c(sc(C)c3C)-n3c(C)nnc32)C(C)(C)C)cc1 has a ΔTm [1] of -0.44 °C, a ΔTm [2] of 7 °C and a ΔTm [3] of -3.66 °C. For the same compound, the ΔTm [4] was 0.48 °C, the ΔTm [5] was 0 °C and the ΔTm [6] was 0 °C. For the same compound, the ΔTm [7] was 0 °C and the ΔTm [8] was -3.36 °C.
For CS(=O)(=O)c1ccc(-c2cnc(NCc3ccco3)n3cnnc23)cc1, the ΔTm [1] was 0.92 °C, the ΔTm [2] was -0.86 °C and the ΔTm [3] was 0.28 °C. For the same compound, the ΔTm [4] was 0.44 °C, the ΔTm [5] was -2.03 °C and the ΔTm [6] was 0.02 °C. For the same compound, the ΔTm [7] was 0.67 °C and the ΔTm [8] was -1.77 °C.
N=C(N)SCc1ccc(CN2C(=O)C(=O)c3cc(Br)cc(Br)c32)cc1 showed a ΔTm [1] of -4.26 °C, a ΔTm [2] of -11.4 °C and a ΔTm [3] of 0 °C. For the same compound, the ΔTm [4] was -2.52 °C, the ΔTm [5] was -2.8 °C and the ΔTm [6] was -1.76 °C. The ΔTm [7] was -5.55 °C and the ΔTm [8] was 0 °C.
Work on Cc1cc(-n2cccc2)c(S(C)(=O)=O)cc1C(=O)N=C(N)N yielded a ΔTm [1] of 0.53 °C, a ΔTm [2] of -2.59 °C and a ΔTm [3] of -0.16 °C. It also gave a ΔTm [4] of -0.26 °C, a ΔTm [5] of -0.28 °C and a ΔTm [6] of 0.62 °C. The ΔTm [7] was -2.33 °C and the ΔTm [8] was -0.16 °C.
Work on COc1ccccc1C(=O)Nc1cc2c(cc1N1CCCCC1)n(C)c(=O)n2C yielded a ΔTm [1] of 0.35 °C, a ΔTm [2] of -2.11 °C and a ΔTm [3] of 0.1 °C. It also gave a ΔTm [4] of 0.01 °C, a ΔTm [5] of 0.08 °C and a ΔTm [6] of 0.17 °C. The ΔTm [7] was -1.43 °C and the ΔTm [8] was -0.76 °C.
Compound CCCc1nc(C)c2c(C)nc3ccc(OC)nc3n12 has a ΔTm [1] of 1.04 °C, a ΔTm [2] of -3.02 °C and a ΔTm [3] of -0.07 °C. It also gave a ΔTm [4] of 2.7 °C, a ΔTm [5] of 1.39 °C and a ΔTm [6] of 0.58 °C. It also gave a ΔTm [7] of -1.87 °C and a ΔTm [8] of 0.69 °C.
Work on COc1cc2c(NC3CCN(CC4CCCCC4)CC3)nc(N3CCCN(C(C)C)CC3)nc2cc1OCCCN1CCCCC1 yielded a ΔTm [1] of 0.33 °C, a ΔTm [2] of -0.97 °C and a ΔTm [3] of 0.51 °C. The ΔTm [4] was 0.17 °C, the ΔTm [5] was -0.33 °C and the ΔTm [6] was -0.16 °C. For the same compound, the ΔTm [7] was -0.14 °C and the ΔTm [8] was -0.74 °C.
For CS(=O)(=O)Nc1ccc2oc3c(OC(F)F)ccc(C(=O)Nc4c(Cl)cncc4Cl)c3c2c1, the ΔTm [1] was 0.6 °C, the ΔTm [2] was -1.02 °C and the ΔTm [3] was -0.16 °C. It also gave a ΔTm [4] of -1.11 °C, a ΔTm [5] of -0.39 °C and a ΔTm [6] of 0.24 °C. The ΔTm [7] was -1.56 °C and the ΔTm [8] was 0.09 °C.
Work on Cc1ncsc1-c1ccc(CNC(=O)[C@@H]2C[C@@H](O)CN2C(=O)[C@@H](NC(=O)COCCOCCOc2ccc(-c3ccc4ncnc(Nc5ccc(OCc6cccc(F)c6)c(Cl)c5)c4c3)cc2)C(C)(C)C)cc1 yielded a ΔTm [1] of 2.92 °C, a ΔTm [2] of 5.48 °C and a ΔTm [3] of 5.97 °C. It also gave a ΔTm [4] of -3.34 °C, a ΔTm [5] of 9.57 °C and a ΔTm [6] of -2.89 °C. For the same compound, the ΔTm [7] was 7.09 °C and the ΔTm [8] was 10.8 °C.
Compound O=C(NO)c1cnc(NC2(c3ccccc3)CC2)nc1 has a ΔTm [1] of -0.47 °C, a ΔTm [2] of -1.48 °C and a ΔTm [3] of 0.47 °C. The ΔTm [4] was 0.23 °C, the ΔTm [5] was -0.05 °C and the ΔTm [6] was -0.3 °C. For the same compound, the ΔTm [7] was -0.41 °C and the ΔTm [8] was -1.75 °C.
Compound O=C(NO)c1ccc(CN(c2cnccn2)c2cnccn2)cc1 has a ΔTm [1] of 0.4 °C, a ΔTm [2] of -1.6 °C and a ΔTm [3] of -0.02 °C. The ΔTm [4] was 0.05 °C, the ΔTm [5] was -1.38 °C and the ΔTm [6] was -0.44 °C. For the same compound, the ΔTm [7] was -0.32 °C and the ΔTm [8] was -1.38 °C.
For CCCCCCCCCCCCCCCCNNC(=O)c1cccs1, the ΔTm [1] was 0.05 °C, the ΔTm [2] was -1.37 °C and the ΔTm [3] was -0.3 °C. The ΔTm [4] was 0.26 °C, the ΔTm [5] was -1.02 °C and the ΔTm [6] was 0.48 °C. For the same compound, the ΔTm [7] was -0.52 °C and the ΔTm [8] was -0.93 °C.
In the case of COc1cc2c(NC3CCN(C)CC3)cc(-c3ccc(C)o3)nc2cc1OCCCN1CCCC1, the ΔTm [1] is reported as 0.3 °C, the ΔTm [2] is reported as 0.18 °C and the ΔTm [3] is reported as 0.69 °C. It also gave a ΔTm [4] of 0.17 °C, a ΔTm [5] of 0.49 °C and a ΔTm [6] of 0.01 °C. It also gave a ΔTm [7] of 0.09 °C and a ΔTm [8] of -0.54 °C.
In the case of C[C@H](Nc1nc2c(cnn2C2CCCC2)c(=O)[nH]1)c1ccc(Cl)cc1, the ΔTm [1] is reported as -2.54 °C, the ΔTm [2] is reported as -1.24 °C and the ΔTm [3] is reported as -1 °C. It also gave a ΔTm [4] of 0.11 °C, a ΔTm [5] of -1.9 °C and a ΔTm [6] of -7.46 °C. The ΔTm [7] was -6.85 °C and the ΔTm [8] was 0.56 °C.
